Assay outcomes: PubChem, several laboratories
In the library only some 3.4% were active in any assay of this set; here they are far more common.
ADAM17 inh = inhibitors of human ADAM17 | P78536 | inhibition, % at 6.95 µM | 370,000 compounds, 0.83% hits | recombinant ADAM17, EDANS/DABCYL FRET peptide cleavage;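 active means inhibition above the mean of compounds lying between control limits plus 3 SD, set per campaign, cut at about 8.5% in these data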;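 further: 0% = DMSO-only wells as the low control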
ADAM10 inh = ADAM10 inhibition, QFRET primary screen; inhibition, % at 7 µM; 370,000 compounds, 0.62% hits; recombinant ADAM10, EDANS/DABCYL FRET peptide cleavage, 3 h; O14672;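 active means inhibition above a per-campaign cutoff equal to the mean of compounds falling between control-based bounds plus 3 SD, cut at about 20% in these data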;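 further: 0% = DMSO wells while the 100% control is not disclosed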
CendR NRP1 mod = modulators of CendR peptide binding to human neuropilin-1. FAM-RPARPAR peptide binding to NRP-1, fluorescence polarization. inhibition, % at 25 µM. 360,000 compounds, 0.85% hits. AID 602438;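 active means inhibition or corrected inhibition above about 18%, plus a signal ratio from 0.5 to 1.5, limit read from the data, passing the limit was not always enough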
Target sequence (O14786 whole entry, looked up): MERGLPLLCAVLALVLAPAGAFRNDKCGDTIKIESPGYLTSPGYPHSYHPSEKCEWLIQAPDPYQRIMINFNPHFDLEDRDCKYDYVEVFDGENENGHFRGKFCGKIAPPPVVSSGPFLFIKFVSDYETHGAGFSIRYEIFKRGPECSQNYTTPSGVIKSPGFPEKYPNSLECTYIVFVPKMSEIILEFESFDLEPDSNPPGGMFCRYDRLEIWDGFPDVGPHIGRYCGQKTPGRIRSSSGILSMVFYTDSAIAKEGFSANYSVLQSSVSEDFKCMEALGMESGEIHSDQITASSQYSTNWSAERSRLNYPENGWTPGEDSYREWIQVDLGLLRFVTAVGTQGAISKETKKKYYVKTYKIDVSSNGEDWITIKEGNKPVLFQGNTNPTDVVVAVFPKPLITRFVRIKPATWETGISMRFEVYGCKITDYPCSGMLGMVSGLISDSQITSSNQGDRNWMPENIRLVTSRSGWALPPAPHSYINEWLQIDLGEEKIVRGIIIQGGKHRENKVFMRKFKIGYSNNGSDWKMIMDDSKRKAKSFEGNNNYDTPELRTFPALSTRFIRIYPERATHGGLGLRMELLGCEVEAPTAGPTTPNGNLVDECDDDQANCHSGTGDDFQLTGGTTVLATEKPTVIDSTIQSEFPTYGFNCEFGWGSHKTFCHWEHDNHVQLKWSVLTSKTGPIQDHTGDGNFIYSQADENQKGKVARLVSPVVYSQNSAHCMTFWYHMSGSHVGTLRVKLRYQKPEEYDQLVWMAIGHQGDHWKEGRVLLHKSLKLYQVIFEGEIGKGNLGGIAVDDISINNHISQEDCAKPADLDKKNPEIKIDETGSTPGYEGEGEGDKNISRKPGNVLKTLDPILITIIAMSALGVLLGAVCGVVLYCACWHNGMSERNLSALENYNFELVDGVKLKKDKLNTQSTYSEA
proKLK7 act = proKLK7 (human) activation, primary screen. P49862. purified proKLK7, EDANS-DABCYL substrate fluorescence; 100% is mature enzyme control, 0% vehicle. activation, % at 7 µM. 370,000 compounds, 0.9% hits. AID 652039;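 active means activation above the mean of all tested compounds plus 3 SD, computed per campaign excluding outliers beyond control limits, cut at about 13% in these data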
sPLA2-III inh = Blocks human group III sPLA2 activity. AID 743126. inhibition, % at 12.2 µM. 370,000 compounds, 0.56% hits. QFRET BODIPY PC-A2 liposome hydrolysis, fluorescence. Q9NZ20;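 active means inhibition above mean plus 3 SD of compounds lying within the high and low control bounds, cut at about 19% in these data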;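 further: 0% = median of test compound wells and 100% = no enzyme DMSO wells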
KLK7 act conf = confirmation of human kallikrein-7 zymogen activators; shares compounds with proKLK7 act; purified proKLK7, EDANS-DABCYL substrate fluorescence; scaled: vehicle 0, mature enzyme 100; activation, % at 7 µM; 3,200 compounds, 68% hits; AID 686949;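 active means activation, as change over the incubation, above the mean of all tested compounds plus 3 SD, cut at about 13% in these data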
EDANS-DABCYL int = fluorescence interference counter-screen for KLK7 activators; shares compounds with proKLK7 act; EDANS-DABCYL substrate fluorescence interference, no enzyme, 4 h; solvent 0%, active enzyme control 100%; activation, % at 7 µM; 3,200 compounds, 80% hits;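 active means activation above the all-compound mean plus 3 SD, ignoring values outside control-based bounds, cut at about 4.8% in these data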;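 further: value is the 4 h activation minus the activation read at time zero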
EDANS interf = optically interferes with EDANS-DABCYL fluorescence, kallikrein-7 activator counter-screen; shares compounds with proKLK7 act; EDANS-DABCYL peptide fluorescence interference, no enzyme; EC50, µM; 250 compounds, 20% hits;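 active means compounds that raise the fluorescence signal in this interference counterscreen, with EC50 at or below 10 µM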;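 further: intact quenched peptide substrate alone read at 355 nm excitation and 520 nm emission; signal is fluorescence gain from T0 to T4 after four hours at room temperature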
An asterisk follows results filed as active; i = inactive; · = no result given.

SMILES	ADAM17 inh	ADAM10 inh	CendR NRP1 mod	proKLK7 act	sPLA2-III inh	KLK7 act conf	EDANS-DABCYL int	others
CC[C@@H]1C(c2ccccc2)=NN(c2ccccc2)[C@H]1C(=O)N1CCOC1=O	-32	-123	-22	187*	-3	161*	131*
CCOC(=O)c1cnn2c(C(F)(F)F)cc(-c3ccco3)nc12	-276	i	6	31*	3	26*	43*
O=C(c1cc(-c2ccc(F)cc2)nc2ccccc12)N1CCC1	-16	-55	-3	0	-3	·	·
O=C(Nc1ccc2nccnc2c1)Nc1ccccc1Cl	-7	-28	-10	20*	-2	46*	44*
COC(=O)C1=C(C)N(C)C(=NCc2cccc(C(F)(F)F)c2)NC1c1ccc(F)cc1 (stereo not given)	-3	-1	·	0	-17	·	·
O=C(NCCc1ccc(F)cc1)c1coc(=O)c(Br)c1	-188	-463	3	13*	6	30*	29*
COc1ccc2c(c1)[C@@H](NC(=O)c1ccncc1)[C@@H]1Cc3ccccc3[C@H]21	-1	-5	·	0	1	·	·
C[C@@H]1C=CCCO[C@]12C(=O)N(CC1CC1)c1cccc(Br)c12	0	1	·	1	2	·	·
COc1ccc(-c2cc3ncnc(Cl)c3s2)cc1	i	i	-24	27*	-5	4	3
CCOC(=O)c1ccc2ncc(C(=O)OCC)c(NCCN3CCOCC3)c2c1	-10	-24	5	-3	-1	·	·
Cc1cccc(C)c1OCC(=O)Nc1oc(-c2ccccc2)c(-c2ccccc2)c1C#N	1	-3	-10	0	-10	·	·
CC(C)(N[C@@H](Cc1ccccc1)C(=O)NCCCc1ccccc1)C(=O)NCc1ccccc1	0	7	·	·	-15	·	·
Cc1cc(C)n2cc(CSCc3ccccc3)nc2n1	-357	i	10	14*	-1	25*	21*	EDANS interf=>70
COc1cccc2c(=O)ccoc12	-28	-72	15	2	4	·	·
Cc1ccccc1-n1c2nc(=O)n(C)c(=O)c-2cc2ccccc21	-450	i	-6	21*	4	30*	19*	EDANS interf=i
C=CCOC(=O)C1=C(C)NC(SCC(=O)NC(=O)OCC)=C(C#N)C1c1cccnc1 (stereo not given)	-19	-81	-39	20*	-4	27*	17*	EDANS interf=4.4*
N#C[C@H](N)[C@H]1O[C@@H](n2ccc(=O)[nH]c2=O)[C@H](O)[C@@H]1O	-7	-44	·	1	-2	·	·
CC(C)=CCn1c2ccc(NC(=O)Nc3ccc(N(C)C)cc3)cc2c(=O)n1C	-65	-264	3	14*	18	5	6.5*
O=C(Nc1nc2c(s1)CN(Cc1ccccc1)CC2)c1cccc(S(=O)(=O)N2CCc3ccccc32)c1	-44	-179	61	640*	-12	21*	18*
Cc1coc2c1c(C)cc1oc(=O)c(CC(=O)NCC(=O)NCC(=O)O)c(C)c12	-319	i	-17	10	-3	·	·
O=C(N1CCCC1)n1ncc(-c2ccc(-c3ccccc3)cc2)n1	-6	-12	·	·	-31	·	·
O=C(CCn1nnc2ccccc21)N1CCN(c2ccc(F)cc2)CC1	-2	-6	·	0	3	·	·
Nn1c(SCC(=O)Nc2ccc(OCc3ccccc3)cc2)nnc1-c1cc(-c2ccc(Cl)cc2)n[nH]1	-1	-6	·	0	8	·	·
CCN(CC)Cc1c(O)ccc2c(=O)c(Oc3ccccc3OC)c(C)oc12	i	i	1	89*	-1	65*	69*
Cc1cc(N2CCOCC2)nc2ccc(NC(=S)N3CCCCC3C)cc12 (stereo not given)	-348	i	-6	21*	-6	12	15*
SMILES	ADAM17 inh	ADAM10 inh	CendR NRP1 mod	proKLK7 act	sPLA2-III inh	KLK7 act conf	EDANS-DABCYL int	others
CCOC(=O)c1ccc(NC(=O)C(C)N2C(=O)c3ccccc3C2=O)cc1 (stereo not given)	4	2	-19	1	-5	·	·
Fc1ccc(C2C3=C(Nc4ncnn42)c2ccccc2OC3c2ccncc2)cc1 (stereo not given)	-112	-314	0	13*	-4	23*	26*
N#C/C(=C\c1ccncc1)c1nc2c(s1)CCCC2	-130	-484	6	38*	-9	22*	22*
Cc1cccc2c(C(=O)O)c3cccc(C)c3nc12	-349	i	-5	28*	-5	49*	42*	EDANS interf=>69
CN(CCOC(=O)CC1C=CCC1)C1CN(Cc2cn(Cc3ccccc3Cl)nn2)S(=O)(=O)C1 (stereo not given)	-1	0	·	0	-6	·	·
CC1(C)Oc2ccc3ccc(=O)oc3c2[C@@H](O)[C@H]1O	-189	i	-4	3	11	·	·
Clc1ccc(OCCOc2ccc(Br)nc2Br)c(Cl)c1	0	3	·	·	-1	·	·
COc1ccc(S(=O)(=O)NCCc2cn3nc(C)c(C)nc3n2)cc1	-314	i	6	32*	0	71*	77*
CCN1CCN(CCCNC(=O)c2cc3c(s2)-c2ccccc2OC3)CC1	i	i	-5	37*	-4	73*	70*
COC(=O)CSc1nc2ccccn2c(=O)c1C=O	-30	-92	4	59*	3	77*	69*
OC1CCCN(Cc2c3ccccc3cc3ccccc23)C1 (stereo not given)	-188	i	4	15*	-7	-2	-2
COc1ccc(OC)c(/C=C/C(=O)N(C)CC(=O)Nc2ccc(N3CCOCC3)cc2)c1	-117	-330	1	21*	11	19*	15*	EDANS interf=>70
CCCCc1cc(=O)oc2c3c(cc(OCC(=O)NCCCO)c12)OC(C)(C)CC3	i	i	16	24*	-6	-33	-34
Cc1ccc(C)n1-c1nccc(-c2cccs2)n1	i	i	-19	52*	0	111*	136*
CNc1cc(CSC)nc(SCc2ccc(Cl)cc2Cl)n1	5	12	-4	0	-5	·	·
CC(OC(=O)c1ccc(NS(=O)(=O)c2ccc3[nH]c(=O)[nH]c3c2)cc1)C(=O)Nc1ccc(Cl)cc1 (stereo not given)	4	11	-7	-1	-39	·	·
C=CC[n+]1c(-c2ccc(OC)c(OC)c2)csc1NNC(=O)Nc1ccccc1	-2	5	-6	0	9	·	·
O=C(N/N=C/c1ccncc1)NC12CC3CC(CC(C3)C1)C2	7	9	7	0	-9	·	·
